Assay results: PubChem BioAssay AID686979 (National Center for Advancing Translational Sciences (NCATS), 2013)
In all, about 420,000 compounds went through this assay and about 50,000 (12%) were called active. Not shown: some 26% with an inconclusive outcome. This excerpt belongs to a sample that is enriched for actives. Unmarked numbers belong to inactive results. Calls follow the shape of the dose curve; as a rule, active = well fitted inhibition curve with a large enough effect; inconclusive = small, poorly fitted or top-dose-only effect; inactive = flat fitted curve, though single readings scatter.

Test: qHTS for Inhibitors of human tyrosyl-DNA phosphodiesterase 1 (TDP1): qHTS in cells in presence of CPT; also: nearly all actives have a fitted effect of over 55% in size
Settings: chicken DT40 Tdp1-/-;hTDP1 cells + 20 nM CPT, ATP luminescence, 48 h; series mostly up to 46.2 µM; activity change, negative = growth inhibition: at the top concentration
Method in brief: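 Chicken DT40 Tdp1-/- cells stably complemented with human TDP1 were seeded at 400 cells/well in medium containing 20 nM camptothecin, exposed to pin-transferred compounds, and grown at 37 °C for at least 48 hr. Viability was read as ATP luminescence.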
% is scaled to controls: 0 for no effect and ±100 for the full control effect; potency is read from the fitted curve at half-maximal effect.

Structure (SMILES)	activity change, negative = growth inhibition	Potency
COc1ccc(C2Nc3ccccc3C(=O)N2c2ccc(F)cc2)cc1Cn1nnc2ccccc21 (stereo not given)	-12.8%	
CN1CCN(c2ccc(NC(=O)c3cc(Cl)c4c(c3)OCCO4)cc2)CC1	-20.6%	
O=C(Nc1cccc([N+](=O)[O-])c1)Nc1ccc(Cl)cn1	4.19%	
C=CCn1c(C23CC4CC(CC(C4)C2)C3)n[nH]c1=S	-28.3%	
CCc1ccc(-n2nnc(-c3nc(-c4ccccc4)no3)c2C)cc1	-18.1%	
CCCCCn1c(CCNC(=O)c2ccc(F)cc2)nc2ccccc21		23.1 µM (active)
O=C(Oc1cc(OC(=O)c2ccccc2)c2c(c1)OC(c1ccc(OC(=O)c3ccccc3)c(OC(=O)c3ccccc3)c1)[C@@H](OC(=O)c1ccccc1)C2)c1ccccc1 (stereo not given in full)	11.4%	
COCCNC(=O)C1CCN(S(=O)(=O)c2ccc3c(c2)OCCO3)CC1	-10.3%	
CN(Cc1ccccc1)C(=O)COC(=O)/C=C/c1ccc2c(c1)OCO2	4.78%	
CC1=CC(C)(C)NC(=S)N1NC(=O)c1ccccc1Cl	7.93%	
O=c1oc2ccccc2c(CNc2ccccc2)c1[N+](=O)[O-]	3.02%	
N#Cc1c(N)sc2c1CCN(C(=O)OCc1ccccc1)C2	-15.3%	
Cc1ccc(CNC(=O)Cn2c(=O)ccc3cc(S(=O)(=O)N4CCCC4)ccc32)cc1	-22.5%	
O=C1C(Sc2cccc(F)c2)=C[C@@]2(O)CC[C@@H](O)[C@]1(Sc1cccc(F)c1)[C@H]2O		16.4 µM (active)
O=C(NCCS(=O)(=O)c1ccc(Br)cc1)c1ccccc1Cl	1.81%	
Cc1cc(NC(=O)CSCC(=O)NC(C)c2ccccc2)no1 (stereo not given)	-4.29%	
Cn1cccc1/C=N/NC(=O)CNc1cccc2ccccc12	4.64%	
Cc1cccc(-n2nc3c(c2NC(=O)c2ccc(Br)o2)CSC3)c1C	-18.8%	
Cc1ccc(CNC(=O)C(=O)c2cn(CC(=O)N3CCOCC3)c3ccccc23)cc1	6.23%	
COc1ccccc1CCCNC(=O)C1CCC(=O)N(CCN2CCOCC2)C1 (stereo not given)	1.18%	
COCCn1c(CCC(=O)Nc2cc(C)ccc2C)nc2cccnc21	-9.25%	
CC[C@]12c3[nH]c4ccc(OC)cc4c3CCN1C(=O)C(CC(=O)NCCN1CCOCC1)C[C@@H]2C(=O)N1CCN(C(=O)C2CC2)CC1 (stereo not given in full)	-0.596%	
CC(C)N=C1CCCC1C(=S)SSC(=S)C1CCCC1=NC(C)C (stereo not given)		0.0366 µM (active)
CCC1(C2CCN(Cc3cccnc3)CC2)NC(=O)N(CC2COc3ccccc3O2)C1=O (stereo not given)	-5.78% [at 9.04 µM]	
Cc1ccc(-c2nn(CC(C)(C)C)c3ncnc(N)c23)cc1		6.68 µM (active)

Structure (SMILES)	activity change, negative = growth inhibition	Potency
COc1ccccc1CNCc1cccs1	-5.33%	
CCC(C)(C)NC(=O)CN(C(=O)CCC(=O)Nc1cc(C)ccn1)c1ccc2c(c1)OCCO2	4.29%	
COc1cc(/C=C2\C(=N)N3N=C(CC(=O)N4CCOCC4)SC3=NC2=O)cc(OC)c1OC	-6.19%	
Cn1c(SCC(=O)NC2CCCCC2)nnc1-c1cc2ccccc2o1	-15.6%	
S=C(Cc1ccc(Cl)cc1)N1CCOCC1	-4.63%	
Cc1cc(NC(=O)CCC2COc3ccccc3O2)no1 (stereo not given)	-7.12%	
CCCCCCN1C[C@@H](O)[C@H](n2cc(COC(=O)c3ccccc3)nn2)C[C@@H]1c1ccc(Cl)cc1	-19.1%	
CC(OC(=O)CN1C(=O)c2ccccc2C1=O)C(=O)c1ccccc1 (stereo not given)	-3.02%	
O=C(CSc1cccc[n+]1[O-])c1ccc(-c2ccccc2)cc1		0.92 µM (active)
COc1ccc(CNC(=O)C(=O)NCC2OCCN2C(=O)c2ccc(OC)cc2)cc1 (stereo not given)	3.1%	
CCOc1ccc(CN2CCN(Cc3c[nH]c4ccccc34)CC2)cc1		3.66 µM (active)
CCCCn1c(SCC(=O)N2CCOCC2)nc2c1c(=O)n(C)c(=O)n2C	2.67%	
Cc1cccc(-c2nc(SCC(=O)Nc3cc(C)on3)c3c(=O)n(C)c(=O)n(C)c3n2)c1	9.94%	
CC(C)Oc1c(Br)cc(Br)cc1/C=N/NC(N)=S		16.4 µM (active)
O=C(C1CC(=O)N(C2CCCC2)C1)N1CCN(c2cccc(C(F)(F)F)c2)CC1 (stereo not given)		14.6 µM (active)
CCOC(=O)CSc1nc2c(c(=O)n(C)c(=O)n2C)n1Cc1ccccc1F	-17%	
O=C(Nc1nnc(C2CC2)s1)C1=NN(C2CCS(=O)(=O)C2)C(=O)CC1 (stereo not given)	6.84%	
CCCC(=O)OCC(=O)Nc1cc(Cl)ccc1[N+](=O)[O-]	6.39%	
COc1cccc(-n2c(=S)sc3c(=O)n(-c4ccccc4C)c(SCC(=O)O)nc32)c1	22%	
CC(=O)c1c(C)[nH]c(C(=O)CN2C(=O)NC(C)(C)C2=O)c1C	-14.5%	
Nc1ncnc2c1ncn2[C@@H]1O[C@H](C(=O)N2CCCN(Cc3ccccc3F)CC2)[C@@H](O)[C@H]1O		inactive
O=C(Nc1nnc(S(=O)(=O)N2CCCc3ccccc32)s1)c1cccc(F)c1		16.4 µM (active)
COC(=O)c1c(NC(=O)COC(=O)[C@@H](NS(=O)(=O)c2ccccc2)C(C)C)sc2c1CCC2		18.4 µM (active)
O=C(COC(=O)c1ccc(F)c(S(=O)(=O)N2CCOCC2)c1)NCc1ccc2c(c1)OCO2	-23%	
CC(C)(C)C1CCC(C(=O)NCC(c2cccs2)N2CCOCC2)CC1 (stereo not given)		16.4 µM (active)
